Measured values published in the supplement of paper PMC3545927.
The list shows a part of the results. No count for the full screen is at hand.

Molecular target: furin, P09958
Test: furin cleavage Z-score vs untreated control; higher = more cleavage, active = 3.5 or more, inactive = 1 or less, 8 variable residues between constant flanks
How it was run: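 Peptides 8 residues long, fused to a cDNA oligonucleotide, were fixed to magnetic beads by the N-terminus and exposed to purified furin. The 0.01 ml reactions contained 50 mM HEPES pH 7.5 with CaCl2 and NaCl at 1:10 enzyme:substrate and ran 7.5, 15 or 30 min. For the cleavage Z-score, log counts of sequenced released DNA were compared with furin-free reactions, lowess-adjusted and scaled by median absolute deviation.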

Sequence of furin, P09958 (P09958 whole entry): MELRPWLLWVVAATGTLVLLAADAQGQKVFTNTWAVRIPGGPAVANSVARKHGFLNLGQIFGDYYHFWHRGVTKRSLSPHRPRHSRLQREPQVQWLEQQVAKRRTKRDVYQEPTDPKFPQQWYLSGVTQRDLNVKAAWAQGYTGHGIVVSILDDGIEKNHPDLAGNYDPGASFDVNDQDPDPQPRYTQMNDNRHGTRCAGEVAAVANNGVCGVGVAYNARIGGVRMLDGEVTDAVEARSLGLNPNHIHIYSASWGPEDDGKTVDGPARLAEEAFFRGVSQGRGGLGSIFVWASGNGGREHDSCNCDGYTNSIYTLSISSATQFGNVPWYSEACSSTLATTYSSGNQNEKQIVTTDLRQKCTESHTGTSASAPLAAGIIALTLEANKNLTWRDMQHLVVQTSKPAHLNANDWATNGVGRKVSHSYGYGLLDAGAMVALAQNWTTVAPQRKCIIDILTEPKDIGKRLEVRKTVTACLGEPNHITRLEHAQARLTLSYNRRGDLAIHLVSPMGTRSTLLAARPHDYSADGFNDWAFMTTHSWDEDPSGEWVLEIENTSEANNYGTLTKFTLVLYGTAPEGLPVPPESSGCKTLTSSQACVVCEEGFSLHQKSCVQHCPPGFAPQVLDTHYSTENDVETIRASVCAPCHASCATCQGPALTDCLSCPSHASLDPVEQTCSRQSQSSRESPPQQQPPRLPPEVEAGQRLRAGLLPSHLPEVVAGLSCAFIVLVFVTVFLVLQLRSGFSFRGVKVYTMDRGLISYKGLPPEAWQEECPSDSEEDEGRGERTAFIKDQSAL

| Sequence | furin cleavage Z-score (7.5 min) | furin cleavage Z-score (15 min) | furin cleavage Z-score (30 min) |
| --- | --- | --- | --- |
| CAEQVTSTWVAGNASASA [HC2182] | 1.33 | -1.99 (inactive) | 0.572 (inactive) |
| CAVVCCSSSYAGNASASA [HC2057] | 0.153 (inactive) | -0.457 (inactive) | -1.02 (inactive) |
| CAVPRRPARAAGNASASA [FS-150] | 9.11 (active) | 8.34 (active) | 7.62 (active) |
| CARLRKQARAAGNASASA [FS-2711] | 0.606 (inactive) | 1.95 | 3 |
| CADLGRPARSAGNASASA [FS-1447] | -0.204 (inactive) | -0.114 (inactive) | 1.88 |
| CAVPESDAAAAGNASASA [HC1128] | -0.849 (inactive) | -1.42 (inactive) | -1.68 (inactive) |
| CALPRRPARSAGNASASA [FS-1231] | 5.68 (active) | 6.25 (active) | 4.95 (active) |
| CAVKPRPARSAGNASASA [FS-1499] | 10.9 (active) | 11.1 (active) | 7.25 (active) |
| CAVTPCAAEEAGNASASA [HC1376] | -0.828 (inactive) | -1.48 (inactive) | -0.78 (inactive) |
| CASTPCSAHPAGNASASA [HC2579] | -0.671 (inactive) | 0.373 (inactive) | 0.672 (inactive) |
| CARFPRAYSYAGNASASA [FS-2924] | -0.296 (inactive) | 0.732 (inactive) | 4.36 (active) |
| CARFPRAAHPAGNASASA [FS-2139] | 3.15 | 2.75 | 4.11 (active) |
| CARLDRSYSYAGNASASA [FS-2986] | 0.288 (inactive) | -0.0412 (inactive) | -1.47 (inactive) |
| CAVVCCSTSYAGNASASA [HC2058] | 1.72 | 0.804 (inactive) | 2.04 |
| CARFKRQTSYAGNASASA [FS-2923] | 8.28 (active) | 8.05 (active) | 8.39 (active) |
| CARFPRTWWQAGNASASA [FS-1949] | 0.217 (inactive) | -0.0617 (inactive) | 0.886 (inactive) |
| CAVVCCSYSYAGNASASA [HC2049] | 0.949 (inactive) | 0.0975 (inactive) | -1.13 (inactive) |
| CAVVCCMMSYAGNASASA [HC108] | 0.208 (inactive) | 0.787 (inactive) | 1.59 |
| CAMWECSQHLAGNASASA [HC1688] | 0.266 (inactive) | 1.15 | 1.3 |
| CADTPCSGSWAGNASASA [HC1831] | -0.725 (inactive) | -0.574 (inactive) | -0.127 (inactive) |
| CALGVRVCEKAGNASASA [HC1453] | -0.269 (inactive) | -0.873 (inactive) | -1.56 (inactive) |
| CAIAAAGQLDAGNASASA [HC1640] | 0.168 (inactive) | -0.469 (inactive) | -1.87 (inactive) |

| Sequence | furin cleavage Z-score (7.5 min) | furin cleavage Z-score (15 min) | furin cleavage Z-score (30 min) |
| --- | --- | --- | --- |
| CAKRARVVREAGNASASA [FS-262] | 9.07 (active) | 8.16 (active) | 7.16 (active) |
| CAKRSRRIRPAGNASASA [FS-1461] | -0.256 (inactive) | 1.6 | 0.134 (inactive) |
| CASRDRRRREAGNASASA [FS-195] | 10.8 (active) | 10.8 (active) | 7.22 (active) |
| CAKRLRRRREAGNASASA [FS-1224] | 6.7 (active) | 5.88 (active) | 4.7 (active) |
| CAFLATCINGAGNASASA [HC695] | -1 (inactive) | -1.97 (inactive) | 0.404 (inactive) |
| CALVGSATLCAGNASASA [HC293] | -0.853 (inactive) | -0.387 (inactive) | -0.923 (inactive) |
| CARREVPCHRAGNASASA [HC2433] | 0.899 (inactive) | 1.63 | 1.91 |
| CAREPRLVGGAGNASASA [FS-2136] | -1.44 (inactive) | -0.28 (inactive) | 0.256 (inactive) |
| CAATCINGVCAGNASASA [HC696] | -1.44 (inactive) | -0.421 (inactive) | -0.171 (inactive) |
| CAFVAPGERPAGNASASA [HC911] | -1.27 (inactive) | -0.656 (inactive) | -0.848 (inactive) |
| CAYRCRRPRHAGNASASA [FS-1621] | 0.22 (inactive) | 1.07 | 0.99 (inactive) |
| CARPGRLDRHAGNASASA [FS-917] | 1.02 | -0.871 (inactive) | 0.899 (inactive) |
| CARHGRRRRHAGNASASA [FS-1156] | 10.6 (active) | 11.5 (active) | 8.22 (active) |
| CAAAWETARHAGNASASA [HC1568] | 0.137 (inactive) | 0.318 (inactive) | -0.358 (inactive) |
| CAFSPRRHWTAGNASASA [HC307] | 0.332 (inactive) | -0.669 (inactive) | -0.85 (inactive) |
| CAFQNRRARHAGNASASA [FS-1589] | 9.77 (active) | 11.1 (active) | 10.3 (active) |
| CATRRRTPRPAGNASASA [FS-1293] | -0.0603 (inactive) | -0.269 (inactive) | 0.573 (inactive) |
| CAAAARRRRHAGNASASA [FS-638] | 5.47 (active) | 5.84 (active) | 3.86 (active) |
| CASTRRRPRHAGNASASA [FS-1170] | 4.52 (active) | 3.46 | 2.74 |
| CATWVLVGGVAGNASASA [HC990] | 0.127 (inactive) | -1.42 (inactive) | 0.528 (inactive) |
| CAAYAAQGYKAGNASASA [HC782] | -0.0157 (inactive) | -1.07 (inactive) | -0.556 (inactive) |
